Experimental data taken from PubChem BioAssay (NCI).
This is part of a sample that, as a whole, favours compounds with a hit. Of some 83,000 tested, about 20% had one in any assay.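 The endpoint reported here, percent growth, reads 100 for growth as untreated, 0 for no net growth and -100 for all cells dead.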 A number with no mark means an inactive call. Active and inactive are the calls of the source. How the source made its calls: active means growth percent below 10; inactive means the rest.

System: UACC-257 melanoma
Assay: NCI-60 one-dose screen, 48 h (100 = growth as untreated, 0 = no growth, -100 = all killed)
Conditions: 10 µM unless noted

| Structure (SMILES) | growth |
| --- | --- |
| OCCCCc1nccc2c1[nH]c1ccccc12 | 113% |
| CCCn1nc(-c2ccccc2)c2c(-c3ccccc3)onc2c1=O | 112% |
| Cc1cc(N(CCCNc2ccnc3cc(Cl)ccc23)Cc2ccccn2)nc(N2CCCC2)n1 | 81.6% |
| C=C(C)[C@@H]1CC[C@]2(CN)CC[C@]3(C)[C@H](CC[C@@H]4[C@@]5(C)CCC(N)[C@@](C)(CO)[C@@H]5CC[C@]43C)[C@@H]12 (stereo partly drawn) | -88.7% (active) |
| COc1ccc(-n2ncn(CCCCCCn3cnn(-c4ccc(OC)cc4)c3=O)c2=O)cc1 | 101% |
| O=C(NC1CCOCC1)c1ccc2c(c1)CN(c1ncc(Cc3cccc(-n4cccn4)c3)s1)CC2 | 62.6% |
| C=C(CNCCc1ccc(O)cc1)[C@@H]1CC[C@]2(COC3CCCCO3)CC[C@]3(C)[C@H](CC[C@@H]4[C@@]5(C)CCC(NCCO)C(C)(C)[C@@H]5CC[C@]43C)[C@@H]12 (stereo partly drawn) | -85.6% (active) |
| Cc1c(C(=O)O[C@H]2[C@@H]3[C@H](C)CC[C@H]3[C@]3(C)O[C@@]2(C2CCCCC2)C[C@H]3OC(=O)CO)ccc2ccccc12 | 39.8% |
| COc1ccc(Oc2nc(Nc3ccc(N4CCCCC4)nc3)ncc2NC(=O)c2cc(OC)cc(OC)c2)cc1 | 59.4% |
| O=C(Oc1ccc[nH]c1=O)c1cc([N+](=O)[O-])cc([N+](=O)[O-])c1 | 19.7% |
| Cc1cc(N2CCCCC2)nc(N(CCNc2ccnc3cc(Cl)ccc23)Cc2ccccn2)n1 | 66.9% |
| CCCCOc1ccc(NC(=O)n2nc(N=NN(C)C)c3ccc(Cl)cc32)cc1 | 125% |
| O=C1NN(C(=O)c2ccc(O)cc2)C(c2ccccc2)=N/C1=C\c1cn(-c2ccccc2)nc1-c1ccccc1 | 93.8% |
| COC(=O)/C(=C\c1ccc(OC)cc1)C(=O)N1c2ccccc2Sc2ccccc21 | 65.4% |
| COc1ccc(Oc2nc(Nc3ccc(N4CCOCC4)nc3)ncc2NC(=O)c2cc(OC)cc(OC)c2)cc1 | 89.7% |
| NC(=O)c1c(NC(=O)c2ccc(C(F)(F)F)cc2Cl)sc2c1CCC(=O)C2 | -22.4% (active) |
| O=C(NCCOCCOCCOCCNC(=O)c1cc2c(o1)C(=O)c1ccccc1C2=O)NC12CC3CC(CC(C3)C1)C2 | -77% (active) |

| Structure (SMILES) | growth |
| --- | --- |
| COC(=O)c1ccc(CSc2nnc(-c3ccncc3)o2)cc1 | 99% |
| CCCc1nc2ccccn2c1Nc1ccc(C(=O)NO)cc1 | 76.1% |
| Fc1ccc(Nc2ccc3cc(OCCCN4CCOCC4)ccc3n2)cc1F | 30.4% |
| C=C1c2c(C)nn(-c3ccc(S(N)(=O)=O)cc3)c2N(C)C23CC1C1(C)c4c(C)nn(-c5ccc(S(N)(=O)=O)cc5)c4N(C)C(C)(CC12)C3 (stereo not drawn) | 49% |
| C=C1c2c(C)nn(-c3ccc(NC(C)=O)cc3)c2N(C)C23CC1C1(C)c4c(C)nn(-c5ccc(NC(C)=O)cc5)c4N(C)C(C)(CC12)C3 (stereo not drawn) | 38.4% |
| C[C@@H]1CC[C@@H]2[C@@H]1[C@H](OC(=O)c1ccc3ccccc3c1)[C@]1(C3CCCCC3)C[C@@H](OC(=O)CO)[C@@]2(C)O1 | 63.3% |
| CC(C)(C)c1ccc(C(=O)Nc2sc3c(c2C(N)=O)CCC(=O)C3)cc1 | -30.4% (active) |
| N=c1ccn2c(n1)OC1C(O)C(CO)OC12 (stereo not drawn) | 54.6% |
| NC(=Nc1ccc(N)cc1)C(N)=Nc1ccc(N)cc1 | 31.8% |
| COc1ccc(/C=C(\C#N)n2nnc3cc(F)c(F)cc32)c(OC)c1OC | 64.4% |
| C=C1c2c(C)nn(-c3ccc(O)cc3)c2N(C)C23C[C@@H]1C1(C)c4c(C)nn(-c5ccc(O)cc5)c4N(C)C(C)(C[C@H]12)C3 (stereo partly drawn) | 29.1% |
| CSc1ccc(Cl)c(C(=O)Nc2sccc2C(N)=O)c1 | 104% |
| C=C1c2c(C)nn(-c3ccc(N)cc3)c2N(C)C23CC1C1(C)c4c(C)nn(-c5ccc(N)cc5)c4N(C)C(C)(CC12)C3 (stereo not drawn) | 72.5% |
| CC(=O)Nc1ccc2c(c1)Cc1c(F)cccc1-2 | 110% |
| C=C(C)[C@@H]1CC[C@]2(CNCCO)CC[C@]3(C)[C@H](CC[C@@H]4[C@@]5(C)CCC(N)[C@@](C)(CO)[C@@H]5CC[C@]43C)[C@@H]12 (stereo partly drawn) | -87.1% (active) |
| Cc1cnc(Nc2ccc(OCCN3CCCC3)cc2)nc1NCc1ccco1 | 96% |
